Source: PubChem BioAssay (National Center for Advancing Translational Sciences (NCATS))
Compounds with a hit are over-represented: about 9.3% of the library has one in this group of screens.
ELG1 genotox – induces genotoxicity in HEK293T cells with luciferase-tagged ELG1 | HEK293T ELG1-luciferase reporter, luminescence, 16 h | Potency, µM (doses to about 46 µM), for inactives: at the top dose activity change, positive = activation, actives largely listed as activators | 1.3% of 330,000 active; also: % of control where 0% means no effect; nearly all actives have a fitted effect of over 60% in size
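Screening used a luciferase reporter fused to human ELG1 in HEK293T cells. Luminescence was read on a CCD plate imager after 16 hr exposure and 30 min ONE-Glo incubation.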
FLuc modulator – firefly luciferase modulation, counter-screen for miR-21 project; P08659; purified FLuc, Km substrates, luminescence inhibition; Potency, µM (top dose mostly 57.5 µM), without a hit: at the top dose activity change, negative = inhibition, actives largely listed as inhibitors; 6.9% of 360,000 active; AID 588342;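 also: plate controls were vehicle for no effect and reference inhibitor for full effect; nearly all actives have a fitted effect of over 55% in size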
Target sequence (P08659 whole entry, looked up): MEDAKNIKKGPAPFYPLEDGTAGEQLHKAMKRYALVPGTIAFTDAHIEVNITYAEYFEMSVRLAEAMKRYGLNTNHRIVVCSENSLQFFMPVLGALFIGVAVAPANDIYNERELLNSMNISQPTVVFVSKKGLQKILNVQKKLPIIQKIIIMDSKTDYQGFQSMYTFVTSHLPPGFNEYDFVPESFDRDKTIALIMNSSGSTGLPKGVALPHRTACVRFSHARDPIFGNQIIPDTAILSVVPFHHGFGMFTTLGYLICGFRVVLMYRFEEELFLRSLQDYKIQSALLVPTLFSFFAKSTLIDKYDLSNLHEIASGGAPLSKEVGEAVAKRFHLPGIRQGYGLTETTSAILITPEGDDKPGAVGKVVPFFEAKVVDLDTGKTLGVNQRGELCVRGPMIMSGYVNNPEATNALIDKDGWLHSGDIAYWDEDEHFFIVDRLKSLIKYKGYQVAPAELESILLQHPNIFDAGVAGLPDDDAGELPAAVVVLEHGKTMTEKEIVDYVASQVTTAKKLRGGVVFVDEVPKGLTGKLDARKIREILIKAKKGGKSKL
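Purified P. pyralis luciferase (10nM final) with 10uM D-luciferin and 10uM ATP (Km levels) in 50mM Tris acetate pH 7.5, 10mM Mg acetate, 0.01% Tween-20, 0.05% BSA; qHTS 6-point titration, ~60 µM downward; luminescence read.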
NPC1 promoter act – activators of NPC1 promoter | Huh7 NPC1 promoter luciferase reporter, 24 h | Potency, µM (series often up to 9.22 µM), without a hit: at the highest dose activation, hits mostly activators | 2.4% of 320,000 active; also: % of control where 0% means no effect; nearly all actives have a fitted effect of over 60% in size
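Compounds in DMSO were transferred onto Huh7 NPC1-luciferase reporter cells pre-incubated 2 h; after 24 h at 37 °C, Amplite reagent was dispensed and luminescence recorded 10 min later.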
SMN2 splice enh – enhancers of SMN2 splice variant expression; Potency, µM (highest dose often 46.1 µM), for inactives: at the top dose activity change, positive = activation, most hits filed as activators; 2.8% of 210,000 active; HEK293 SMN2-luciferase splicing reporter, luminescence, 30-36 h; also: % of control where 0% means no effect; nearly all actives have a fitted effect of over 55% in size
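qHTS luciferase splicing reporter: luminescence rises when SMN2 exon 7 is included in transfected HEK293 cells. Compound exposure lasted 30-36 h at 37C, with 4.5 mM final sodium butyrate as control, followed by a ONE-Glo read.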
ELG1 DNA repair – ELG1-dependent DNA repair inhibition. HEK293T ELG1-luciferase reporter, luminescence, 16 h; DNA damage induced by 5-fluorouridine. Potency, µM (top dose mostly 46.1 µM), inactives show at the top dose activity change, negative = inhibition, most hits filed as inhibitors. 2.3% of 330,000 active; also: % is scaled to controls: 0 for no effect and ±100 for the full control effect; nearly all actives have a fitted effect of over 55% in size
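Reporter activity after DNA damage by 5-fluorouridine is monitored. Compound-treated cells incubate 16 hr at 37 °C, then ONE-Glo is added for 30 min before luminescence reading.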
Rab9 promoter act – Rab9 promoter activation. Huh7 Rab9 promoter-luciferase reporter, luminescence, 24 h. Potency, µM (top dose mostly 9.22 µM), for the others: at the highest dose activation, negative = inhibition, usual class: activators. 2.8% of 320,000 active. AID 485297; also: % of control where 0% means no effect; nearly all actives have a fitted effect of over 60% in size
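Rab9 promoter-driven luciferase in stably transfected Huh7 cells; 1500 cells/well rested 2 h, exposed to compound in DMSO for 24 h at 37 °C, 5% CO2. Luminescence read 10 min after adding luciferase reagent at ambient temperature.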
Starred values were filed as active, the others as inactive; u = inconclusive; x = no result given; [ ] = remark or other dose. Calls follow the shape of the dose curve; as a rule, active = well fitted curve in the direction sought with a large enough effect; inconclusive = small, poorly fitted or top-dose-only effect, or another doubt; inactive = no such curve, though single readings can be large; an effect the other way counts as inactive or inconclusive. Potency is read from the fitted curve at half-maximal effect.

SMILES	ELG1 genotox	FLuc modulator	NPC1 promoter act	SMN2 splice enh	ELG1 DNA repair	Rab9 promoter act
CCOc1ncccc1C(=O)OCC(=O)Nc1c(C)cc(C)cc1C	0%	-1%	0%	10%	0%	-4%
O=C(CN1CCC(c2nc3ccccc3s2)CC1)N1CCCCC1	-1%	-10%	-5%	-32%	u	-2%
CCCC(=O)Nc1c(-c2ccc(C)cc2)c(=O)c2ccccc2n1C	3%	-1%	-2%	x	-1%	1%
O=C(N/N=C/c1cccc(Oc2ccccc2)c1)c1ccncc1	-3%	u	1%	u	2%	14%
CC(=O)NNC(=O)c1ccncc1	-1%	1%	0%	-21%	0%	-1%
COc1cccc(/C=C/c2[nH]c(=O)[nH]c(=O)c2[N+](=O)[O-])c1O	0%	17µM*	1%	x	1%	6%
Cc1ccc2[nH]c(=O)c(CN(Cc3ccccc3)C(=S)NCCCN(C)C)cc2c1	0.73µM*	0.76µM*	0.32µM*	x	u	0.32µM*
Cc1nn(-c2ccc(C(=O)O)cc2)c(N)c1-c1ccccc1	u	3µM*	u	11µM*	u	u
CCNC(=S)N(CCc1ccccc1C)Cc1cc2cc(OC)c(OC)cc2[nH]c1=O	-2%	2%	0%	-1%	9.2µM*	1%
COc1ccc(C(=O)Nc2ccccc2C(=O)Nc2cccnc2)cc1	u	4.3µM*	30%	x	u	26%
CCOC(=O)CSCc1nc(-c2ccc(Cl)cc2)oc1C	3%	17µM*	2%	-19%	24%	-8%
CC1CCc2cc(F)ccc2N1C(=O)c1cccs1 (centres undefined)	-4%	-3%	5%	2%	5%	-15%
CNS(=O)(=O)c1cccc(C(=O)OCC(=O)Nc2ccc(-c3nc4ccc(C)cc4s3)cc2)c1	0.73µM*	4.8µM*	0.5µM*	1.1µM*	u	u
Oc1ccc(-c2csc(NCc3ccco3)n2)cc1	18µM*	11µM*	26%	25%	u	28%
COc1ccc(-c2oc3ncn(CCN4CCOCC4)c(=N)c3c2-c2ccc(OC)cc2)cc1	-6%	-1%	1%	-47%	21µM*	-9%
c1ccc2c(c1)CCN(c1nc3cc4c(cc3s1)OCCO4)C2	u	0.11µM*	u	x	u	u
CC(=O)Nc1ccc(CN2CCN(Cc3ccc(C)cc3)C(CCO)C2)cc1 (centres undefined)	1%	1%	2%	x	14%	-3%
COc1ccc2c(C)cc(Sc3nnnn3-c3ccccc3)nc2c1	-4%	1%	0%	-11%	26µM*	-9%
Cc1cc(C)cc(OCC(=O)Nc2cccc(S(=O)(=O)NC3=NCCC3)c2)c1	-2%	-12%	-16%	x	-18%	-1%
CC(C)c1ccc2c(c1)[C@H]1OCC[C@H]1[C@@H](c1cccs1)N2	1%	9.5µM*	-14%	-41%	u	-13%
O=C(NCCc1ccccc1)C(=O)Nc1ccc2c(c1)OCCO2	u	-6%	30%	20%	u	26%
O=C(Nc1ccccc1C(=O)NCc1ccco1)c1ccccc1	-1%	0%	1%	-6%	-16%	-4%
O=C(COc1ccc2c(c1)OCO2)Nc1nccs1	2.3µM*	1.7µM*	0.4µM*	x	u	0.45µM*
CC(C)(C)C1c2[nH]c3ccccc3c2CCN1CCCn1cccn1 (centres undefined)	-3%	-2%	0%	x	-2%	2%
O=C(CSc1nc2ccccc2c(=O)[nH]1)Nc1ccc([N+](=O)[O-])cc1	-12%	x	x	x	18µM*	x
SMILES	ELG1 genotox	FLuc modulator	NPC1 promoter act	SMN2 splice enh	ELG1 DNA repair	Rab9 promoter act
CCOC(=O)c1ccc2[nH]c(C)cc(=O)c2c1	4%	-2%	-2%	-15%	13%	2%
O=C(Nc1ccc(Cl)cc1)Nc1ccccc1C(=O)NCc1ccco1	18%	19µM*	5%	13%	19%	7%
Clc1ccc(Cn2ncc3c(NCc4ccco4)ncnc32)c(Cl)c1	-19%	1%	-25%	u	u	-20%
Fc1ccc(Nc2nc(Oc3ccc4c(c3)OCO4)nc(N3CCOCC3)n2)c(F)c1	-3%	2%	2%	2%	-19%	-1%
CC(=O)c1ccc(NC(=O)c2cc(-c3ccc(C)s3)nc3ccccc23)cc1	x	-33%	x	-2%	x	x
Nc1c(C(=O)Nc2ccc3c(c2)OCCO3)nnn1Cc1cccc(F)c1	u	u	3.5µM*	x	u	3.2µM*
O=C(Nc1ccc2c(c1)OCCO2)C1CC(O)CN1C(=O)Nc1ccccc1 (centres undefined)	-1%	-2%	0%	x	0%	-1%
O=C(N/C=C/c1ccccc1)c1ccccc1	u	2.1µM*	1.1µM*	x	u	1.3µM*
CCN1CCN(C(=O)Nc2ccc(Cc3ccc(NC(=O)N4CCN(CC)CC4)cc3)cc2)CC1	-5%	13µM*	1%	7%	15%	11%
COc1ccc(F)cc1S(=O)(=O)n1cc(C)nc1-c1ccccc1	0%	-1%	1%	3.5µM*	14%	1%
CC(=O)N1CCc2c(sc(NC(=O)CSc3ccccc3)c2-c2nc3ccccc3s2)C1	x	-4%	x	x	x	x
CCN1C(=O)[C@H]2[C@@H](c3ccc(-c4ccc(F)cc4)c(OC)c3)N[C@@](C)(C(=O)OC)[C@H]2C1=O	11%	-1%	0%	x	5%	-2%
Cc1cc(OCC(=O)N(C)C2CCCCC2)ccc1Cl	26%	2.7µM*	0.35µM*	u	u	0.63µM*
Cc1cc(/C=N/NC(=O)c2nn(C)cc2Cl)c(C)n1-c1cccc(Br)c1	4%	24µM*	-2%	-20%	u	-5%
CCOc1ccc(-n2c(C)c(C(=O)O)c3cc(OC)ccc32)cc1	-10%	6%	2%	x	u	10%[1.84 µM]
C/[N+]([O-])=C/c1c(OCc2ccccc2)ccc2ccccc12	u	5%	u	x	u	u
Cc1cc(C)nc(SC2CCOC2=O)n1 (centres undefined)	x	0%	x	-2%	x	x
COc1ccc(NC(=S)NC(=O)c2ccccc2)cn1	u	13µM*	u	x	u	1.8µM*
CC(=O)Nc1ccc(C(=O)Nc2ccc3c(c2)OCCO3)cc1	u	15µM*	-2%	x	u	5%
